Composite z-score, z-score and composite Z-score data for 6 compounds are collected here from PubChem BioAssay.

For assay [1], the system named is Human papillomavirus type 1a protein E7 (residues 44-93). Nature of the assay: small molecules binding HPV E7 44-93 – biochemical, small-molecule microarray, residues 44-93, 635 nm fluorescence, primary screen (AID 1108).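 Also: E7 fragment applied at 1 µg/mL in TBST for 1 h at 4 C; score combines spot fluorescence with its signal to noise ratio.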 To be noted: fluorescence 635 nm, higher = more signal.
The nature of assay [2]: hepatitis C replication reporter changes, two-sided – Huh7 cells, luciferase reporter, HCV replication inhibitor project, primary screen (AID 1109).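 Also: huh7 hepatoma cells harbouring a luciferase neomycin HCV replicon reporter; luciferase luminescence as measure of HCV replicon replication; test concentration not given here.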 The note with it: Huh7 HCV replicon luciferase reporter, 48 h; higher = more signal. In general terms: A reporter such as luciferase makes a cellular process visible.
Assay [3] has as its target Left-right determination factor 2 (Homo sapiens) (UniProt O00292). The experiment in a line: small molecules binding LEFTY2 protein – biochemical, small-molecule microarray, 635 nm fluorescence scan, primary screen (AID 1110). The note with it: higher = more signal.
The target of assay [4] is Calmodulin-1 (Homo sapiens) (UniProt P0DP23). The experiment in a line: small molecules binding calmodulin-1 with EGTA – biochemical, small-molecule microarray, Cy5-labelled CALM1, profiling panel (AID 1111).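 Also: labelled calmodulin applied in Tris saline Tween buffer holding calcium plus EGTA and DTT.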 The note with it: Cy5-CALM1 binding fluorescence, higher = more signal.
The target is the same in assay [5]. The experiment in a line: small molecules binding Ca-loaded calmodulin-1 – biochemical, small-molecule microarray, Cy5-labelled CALM1, plus calcium, artefact control for SMM control-protein annotation, profiling panel (AID 1112).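 Also: score merges spot fluorescence with signal to noise from triplicate slides.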 The note with it: Cy5-CALM1 binding fluorescence, higher = more signal.
The nature of assay [6]: probe aWnt5a binding to arrayed compounds – biochemical, biotinylated probe, 635/667 nm fluorescence, primary screen (AID 1113).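 Also: score merges 667 nm fluorescence intensity with signal-to-noise per printed feature.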 The note with it: small-molecule microarray, higher = more signal.
A short description of assay [7]: probe aShh binding to arrayed compounds – biochemical, biotinylated probe, 635/667 nm fluorescence, primary screen (AID 1114).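 Also: probe is biotin-labelled aShh protein from a stem cell growth factor screen; measures binding of labelled protein to compounds printed on the slide; score merges feature fluorescence at 667 nm with signal-to-noise.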 To be noted: small-molecule microarray, higher = more signal.
Assay [8] in a line: probe aNog binding to arrayed compounds – biochemical, biotinylated probe, 635/667 nm fluorescence, primary screen (AID 1115).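 Also: probe is biotinylated aNog protein used at 0.15 µg/mL for 1 h at 4 C; z-score combines 667 nm fluorescence of each spot with its signal to noise.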 The note with it: small-molecule microarray, higher = more signal.
Assay [9] deals with Torsin-1A-interacting protein 1 (Homo sapiens) (UniProt Q5JTV8). Nature of the assay: compound microarray binding of lysate hLAP1 – cell lysate, small-molecule microarray, COS7 lysate, 635/667 nm fluorescence, primary screen (AID 1116). The note with it: 635 nm fluorescence, higher = more signal.
For assay [10], the target named is Alpha-bungarotoxin (Bungarus multicinctus) (UniProt P60615). The experiment in a line: compounds binding labelled alpha-BTX control protein – biochemical, small-molecule microarray, Alexa647 label, 635/667 nm fluorescence, artefact control for SMM control protein annotation, profiling panel (AID 1117). The note with it: alpha-BTX-A647 binding fluorescence, higher = more signal.

A further assay concerns the target Albumin (Bos taurus) (UniProt P02769). The experiment in a line: compounds binding labelled BSA control protein – biochemical, small-molecule microarray, Alexa647 label, 635/667 nm fluorescence, artefact control for SMM control protein annotation, profiling panel (AID 1118).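 Also: score merges 667 nm emission intensity and signal-to-noise per printed compound spot.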 The note with it: BSA-A647 binding, fluorescence 635 nm, higher = more signal.
Assay [11] is described as follows: probe aXIP binding to arrayed compounds – biochemical, NeuroSMM set, 635/667 nm fluorescence, primary screen (AID 1119).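 Also: probe is the protein aXip251-270 applied at 1 µg/mL to compound-printed slides; binding of probe to printed compounds measured as 667 nm fluorescence plus signal to noise.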 The note with it: small-molecule microarray, higher = more signal, called active from +8 up or from −8 down.
Assay [12] in a line: probe aNOTCH3 binding on compound microarray – biochemical, small-molecule microarray, 635/667 nm fluorescence, primary screen (AID 1120).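 Also: probe is a biotin-tagged antibody raised against NOTCH3 rather than NOTCH3 protein; score merges spot fluorescence near 667 nm with spot signal to noise.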 The note with it: higher = more signal.
The nature of assay [13]: probe aNOTCH2 binding on compound microarray – biochemical, small-molecule microarray, 635/667 nm fluorescence, primary screen (AID 1121).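 Also: score merges feature fluorescence read at 667 nm with its signal to noise.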 To be noted: higher = more signal.
Assay [14] concerns the target Carbonic anhydrase 2 (Homo sapiens) (UniProt P00918). The experiment in a line: compounds binding carbonic anhydrase 2 – biochemical, small-molecule microarray, Alexa647-labelled CAII, profiling panel (AID 1122). To be noted: CAII-A647 binding fluorescence, higher = more signal.
Assay [15] can be described thus: COS7 lysate on small-molecule microarray, probe aHis, 635 nm (AID 1123).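 Also: z-score combines 667nm fluorescence intensity with signal-to-noise per printed compound spot.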 To be noted: COS7 cell lysate, fluorescence, higher = more signal.
Assay [16] is described as follows: probe aLAP1 signal on lysate-treated microarray – cell lysate, small-molecule microarray, COS7 lysate, primary screen (AID 1124).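 Also: lysate comes from COS7 cells expressing LAP1 and is applied at 0.3 µg/mL; score merges spot fluorescence near 667 nm with signal-to-noise over triplicate slides.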 The note with it: probe aLAP1, fluorescence, higher = more signal.
The subject of another assay is Sam68 (KHDRBS1). The experiment in a line: compounds binding KHDRBS1 protein – biochemical, small-molecule microarray, 635 nm fluorescence, primary screen (AID 1125).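 Also: score merges 667 nm channel intensity with signal to noise over triplicate slides.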 To be noted: higher = more signal.
The subject of assay [17] is Chordin-like protein 2 (CHRDL2). Nature of the assay: compounds binding chordin-like 2 – biochemical, small-molecule microarray, 635 nm fluorescence, primary screen (AID 1126).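 Also: printed compound slides probed with Chrdl2 protein at 4 µg/mL for 1 h at 4 C; score merges 667 nm emission intensity with signal to noise over three replicate slides.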 The note with it: fluorescence 635 nm, higher = more signal.
The target of assay [18] is Concanavalin-A (Canavalia ensiformis) (UniProt P02866). Nature of the assay: compounds binding concanavalin A lectin – biochemical, small-molecule microarray, Alexa647 label, 635 nm, artefact control for SMM control protein annotation, primary screen (AID 1127).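 Also: z combines 667 nm emission intensity with signal-to-noise across three replicate slides.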 The note with it: ConA-A647 binding fluorescence, higher = more signal.

Each structure is given as a SMILES string. Active and inactive are the calls of the source.

Chain of Left-right determination factor 2 (Homo sapiens) (O00292 whole entry, looked up): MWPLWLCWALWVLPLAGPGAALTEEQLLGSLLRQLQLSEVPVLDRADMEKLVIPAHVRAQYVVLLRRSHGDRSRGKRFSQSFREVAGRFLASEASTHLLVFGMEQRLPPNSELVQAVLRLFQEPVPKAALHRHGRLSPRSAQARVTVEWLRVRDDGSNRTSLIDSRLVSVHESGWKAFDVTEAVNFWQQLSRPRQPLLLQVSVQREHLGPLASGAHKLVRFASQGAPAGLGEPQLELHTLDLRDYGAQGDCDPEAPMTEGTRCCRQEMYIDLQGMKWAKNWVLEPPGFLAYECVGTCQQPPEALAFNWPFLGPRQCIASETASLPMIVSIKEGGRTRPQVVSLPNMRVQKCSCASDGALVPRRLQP
Chain of Torsin-1A-interacting protein 1 (Homo sapiens) (Q5JTV8 whole entry, looked up): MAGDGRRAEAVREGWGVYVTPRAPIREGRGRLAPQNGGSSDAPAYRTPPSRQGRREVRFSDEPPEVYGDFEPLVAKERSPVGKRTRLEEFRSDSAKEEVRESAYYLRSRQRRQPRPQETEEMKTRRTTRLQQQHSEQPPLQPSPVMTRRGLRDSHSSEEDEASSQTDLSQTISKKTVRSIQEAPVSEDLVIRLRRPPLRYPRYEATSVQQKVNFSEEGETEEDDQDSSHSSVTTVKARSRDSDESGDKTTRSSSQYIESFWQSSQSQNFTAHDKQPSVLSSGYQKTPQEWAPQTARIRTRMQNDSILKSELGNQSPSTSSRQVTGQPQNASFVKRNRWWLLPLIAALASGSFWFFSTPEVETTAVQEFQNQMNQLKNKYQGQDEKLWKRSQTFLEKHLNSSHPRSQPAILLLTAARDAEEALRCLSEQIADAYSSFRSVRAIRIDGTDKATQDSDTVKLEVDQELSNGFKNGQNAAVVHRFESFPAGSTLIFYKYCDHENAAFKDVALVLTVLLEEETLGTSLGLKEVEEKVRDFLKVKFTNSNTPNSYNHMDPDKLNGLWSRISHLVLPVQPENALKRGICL
Chain of Albumin (Bos taurus) (P02769 whole entry, looked up): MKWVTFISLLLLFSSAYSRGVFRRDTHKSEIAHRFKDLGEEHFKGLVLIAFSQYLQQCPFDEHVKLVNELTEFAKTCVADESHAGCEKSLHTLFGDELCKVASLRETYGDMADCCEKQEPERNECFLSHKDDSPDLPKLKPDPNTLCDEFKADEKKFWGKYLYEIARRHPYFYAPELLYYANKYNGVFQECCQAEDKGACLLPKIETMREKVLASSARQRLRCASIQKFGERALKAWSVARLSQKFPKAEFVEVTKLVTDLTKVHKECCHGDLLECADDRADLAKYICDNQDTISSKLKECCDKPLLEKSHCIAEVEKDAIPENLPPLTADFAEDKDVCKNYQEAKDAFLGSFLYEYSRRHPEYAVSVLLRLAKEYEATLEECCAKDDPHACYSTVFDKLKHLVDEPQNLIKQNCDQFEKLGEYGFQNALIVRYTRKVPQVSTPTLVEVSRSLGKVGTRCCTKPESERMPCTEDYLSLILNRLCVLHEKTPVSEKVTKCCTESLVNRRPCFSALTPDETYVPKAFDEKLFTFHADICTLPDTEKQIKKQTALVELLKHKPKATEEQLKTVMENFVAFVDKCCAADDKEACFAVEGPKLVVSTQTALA
Chain of Alpha-bungarotoxin (Bungarus multicinctus) (P60615 whole entry, looked up): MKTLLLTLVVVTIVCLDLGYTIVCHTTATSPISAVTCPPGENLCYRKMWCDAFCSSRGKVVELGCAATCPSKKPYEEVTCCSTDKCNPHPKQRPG
Chain of Concanavalin-A (Canavalia ensiformis) (P02866 whole entry, looked up): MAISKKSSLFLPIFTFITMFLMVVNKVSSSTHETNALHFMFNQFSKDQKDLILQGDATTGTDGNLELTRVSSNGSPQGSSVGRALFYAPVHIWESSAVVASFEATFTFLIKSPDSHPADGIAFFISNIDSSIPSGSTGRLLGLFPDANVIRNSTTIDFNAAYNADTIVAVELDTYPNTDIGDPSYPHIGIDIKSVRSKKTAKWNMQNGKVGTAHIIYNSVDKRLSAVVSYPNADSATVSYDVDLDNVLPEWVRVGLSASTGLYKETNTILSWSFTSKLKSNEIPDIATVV

Take `COCCCNC(=O)[C@@]1(C)c2ccccc2C(=O)N(Cc2cc(C(F)(F)F)cc(C(F)(F)F)c2)[C@H]1c1ccc(CO)cc1`: the composite z-score in assay [1] is 1.32; in [3] it was -1.8; in assay [4] it was 0.0356; in assay [5], 0.378; in [6], -0.154; in assay [7], -0.0626. Moreover, the composite z-score in assay [8] was 0.583; in [9], -0.235; in [10], 1.41; with Albumin (Bos taurus), -0.0502; in assay [12] it was -0.256; in [13], -0.0173. For the same compound, the composite z-score in assay [14] was 0.74; in assay [15], 1.68; in assay [16] it was -0.066; in the assay with Sam68 (KHDRBS1), -0.21; in assay [17], -2.46; in [18] it was 0.851. Further, the z-score in assay [2] was 0.261. Besides, in assay [11], the composite Z-score was 0.318 (inactive).
As to `C=CCC(OC(C)=O)[C@@H]1[C@@H](N(Cc2ccc(-c3ccccc3)cc2)C(=O)Cc2ccc(OC)cc2)c2cc(OCCCO)ccc2N1C(=O)c1ccc2ccccc2n1` (stereo not given in full), the composite z-score in assay [1] was -0.844; in [3] it was -0.259; in assay [4], 0.143; in assay [5], 1.01; in assay [6], 0.0259; in assay [7] it was -0.0553. In addition, the composite z-score was -0.0544 in assay [8]; 0.589 in assay [9]; 0.819 in assay [10]; 0.0184 with Albumin (Bos taurus); 0.0522 in assay [12]; -0.182 in assay [13]. Also, the composite z-score in [14] was 0.195; in assay [15] it was 0.514; in assay [16] it was 0.123; with Sam68 (KHDRBS1) it was -0.959; in assay [17], 0.0504; in assay [18], 0.177. Moreover, the z-score in assay [2] is -0.36. In addition, the composite Z-score in assay [11] was 0.245 (inactive).
As to `CCCCCN1CC=CC23O[C@@H]4/C=C\CCC(C)OC(=O)C4[C@H]2C(=O)N(CCCCCO)[C@@H]3C1=O` (stereo not given in full), the composite z-score in assay [1] is -1.38; in assay [3] it was -0.594; in assay [4] it was -0.476; in assay [5], -0.561; in assay [6] it was -0.298; in [7], -0.147. The composite z-score in assay [8] was -0.24; in assay [9], -0.912; in assay [10], -0.937; with Albumin (Bos taurus), -0.299; in assay [12], -0.149; in assay [13], -0.144. For the same compound, the composite z-score in assay [14] was 0.685; in assay [15], -0.389; in assay [16], -0.29; in the assay with Sam68 (KHDRBS1), -1.09; in [17], -0.793; in assay [18], -0.541. The z-score in assay [2] came to 0.0822. Besides, the composite Z-score in assay [11] was -0.127 (inactive).
With `C=C[C@H](COC(C)=O)N(Cc1ccc(OC(C)=O)c(OC)c1)S(=O)(=O)c1ccc(Br)cc1`, the composite z-score in assay [1] was 1.29; in [3], 0.461; in [4], 1.05; in assay [5], 0.267; in assay [6], 0.0479; in assay [7], -0.291. The composite z-score in assay [8] is -0.407; in assay [9] it was 0.788; in assay [10], 0.998; with Albumin (Bos taurus) it was 0.777; in [12] it was 0.223; in assay [13], 0.272. For the same compound, the composite z-score is 0.512 in assay [14]; 0.987 in assay [15]; 0.509 in assay [16]; 0.988 with Sam68 (KHDRBS1); 0.771 in assay [17]; 1.04 in assay [18]. The z-score in [2] is -0.0847. The composite Z-score in assay [11] was 0.365 (inactive).
As for `CCOC(=O)[C@H]1C[C@H]2O[C@@]23C[C@H]1C(=O)N1CCCC1[C@@H]3O[Si](C)(C)C(C)(C)C` (stereo not given in full), the composite z-score in assay [1] was -0.917; in [3] it was -0.0688; in [4] it was -0.821; in [5], -0.392; in [6] it was -0.184; in assay [7] it was -0.138. Besides, the composite z-score in assay [8] is -0.202; in assay [9], -0.132; in assay [10] it was -0.789; in the assay with Albumin (Bos taurus) it was -0.505; in assay [12] it was 0.0203; in [13], -0.102. The composite z-score in [14] is -0.123; in assay [15], 0.178; in assay [16], -0.244; with Sam68 (KHDRBS1), -0.445; in assay [17] it was -0.694; in assay [18], -1.61. Moreover, the z-score in assay [2] was -0.633. In assay [11], the composite Z-score is 0.545 (inactive).
`[N-]=[N+]=Nc1ccccc1[C@H]1OC(c2ccc(OCCCO)cc2)=N[C@@]1(CCS(=O)(=O)c1ccccc1)C(=O)O`: the composite z-score in assay [1] is 0.447; in [3], -0.512; in [4] it was 1.16; in assay [5], 0.373; in assay [6] it was -0.131; in [7] it was 0.0278. Besides, the composite z-score in assay [8] is 1.01; in assay [9], 2; in [10] it was 0.582; in the assay with Albumin (Bos taurus) it was 0.622; in [12] it was -0.0647; in assay [13], 0.0278. For the same compound, the composite z-score was 0.419 in assay [14]; 2.77 in [15]; 0.425 in assay [16]; 0.0569 in the assay with Sam68 (KHDRBS1); -0.378 in assay [17]; 0.475 in assay [18]. This compound also yielded a z-score in assay [2] of 0.86. Also, the composite Z-score in assay [11] is 0.254 (inactive).
